Screening results deposited in PubChem by Broad Institute.
IDE exosite inh: exo-site inhibitors of human IDE, primary screen, biochemical, fluorescence anisotropy, probe displacement | Insulin-degrading enzyme (Homo sapiens), P14735 | purified IDE, FL-6b probe fluorescence polarization; hits give low values | z-score at 20 µM | 17,000 tested, 6.3% active;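 active = z-score of -3 or lower, meaning strong loss of probe binding signal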;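 also: His-tagged human IDE residues 42-1019 made in E. coli with 30 nM FL-6b probe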
* = called active by the depositor. Many of the other results were omitted from the sample, so hits are more common in it than they were.

SMILES	IDE exosite inh
O=S(=O)(c1ccccc1)N1CCCCN2[C@@H](CO)[C@H](c3ccc(C#Cc4ccccc4)cc3)[C@@H]2C1	3.77
C[C@@H]1CN([C@H](C)CO)C(=O)c2ccccc2-c2ccccc2CO[C@@H]1CN(C)S(=O)(=O)c1cccc(C#N)c1	-0.39
COc1ccccc1-c1ccccc1[C@@H]1[C@@H](CO)N(C(=O)C2CCOCC2)[C@H]1C#N	-0.763
Cc1ccc(-c2ccccc2[C@@H]2[C@H](C#N)N(C(=O)c3cccc(F)c3)[C@H]2CO)cc1	0.434
COc1ccccc1NC(=O)N1CC(=O)N2[C@H](CO)[C@H](c3ccc(-c4cccc(C)c4)cc3)[C@@H]2C1	-3.71*
CCC(=O)N1[C@H](CO)[C@@H](c2ccccc2)[C@@H]1CN(C)C(=O)CN1CCOCC1	-1.27
Cc1noc(C)c1NC(=O)N1C[C@@H](O)COC[C@@H]2O[C@@H](CC(=O)N[C@@H]3CCN(Cc4ccccc4)C3)CC[C@H]21	-0.374
COc1cccc(-c2ccc([C@H]3[C@H](CO)N4C(=O)CN(C(=O)c5cccnc5)C[C@@H]34)cc2)c1	-1.89
C[C@H](CO)N1C[C@H](C)[C@@H](CN(C)S(=O)(=O)c2ccc([N+](=O)[O-])cc2)OCc2ccccc2-c2ccccc2C1=O	1.08
Cn1cnc(S(=O)(=O)N2CCCCN3[C@H](CO)[C@H](c4ccc(-c5ccccc5F)cc4)[C@H]3C2)c1	-4.56*
COc1ccccc1CN1C[C@@H]2N[C@H](C1)C2c1ccc(-c2ccncc2)cc1 (stereo partly drawn)	0.345
CCC(=O)N1[C@H](CO)[C@@H](c2ccccc2-c2cccc(C)c2)[C@@H]1C#N	0.81
O=C(C[C@@H]1CC[C@H]2[C@@H](COC[C@H](O)CN2C(=O)Nc2ccc(Cl)cc2)O1)NCC1CCCCC1	2.35
Cc1ccc(-c2ccc([C@@H]3[C@H]4CN(C(=O)c5ccncc5)CCCCN4[C@H]3CO)cc2)cc1	-2.56
C/C=C/c1ccc([C@H]2[C@H](CO)N3C(=O)CN(Cc4ccc(C)cc4)C[C@@H]23)cc1	-4.97*
CO[C@H]1CN(C)C(=O)c2cc(NC(=O)c3cnccn3)ccc2OC[C@@H](C)NC[C@H]1C	0.837
COCC(=O)N1CC(=O)N2[C@H](CO)[C@H](c3ccc(C#Cc4cccnc4)cc3)[C@@H]2C1	-1.29
N#C[C@H]1N[C@@H](CO)[C@H]1c1ccc(C#Cc2ccccc2F)cc1	-3.96*
O=C(c1ccccc1)N1CC(=O)N2[C@H](C1)[C@@H](c1ccc(/C=C/c3ccccc3)cc1)[C@@H]2CO	-2.63
CC(C)C#Cc1ccc([C@H]2[C@@H](CO)N3C(=O)CN(C(=O)Cc4cccnc4)C[C@H]23)cc1	4.28
O=C(c1cccnc1)N1CC(=O)N2[C@H](CO)[C@@H](c3ccc(/C=C/c4ccccc4)cc3)[C@@H]2C1	-4.33*
COc1ccc(-c2ccc(C3[C@@H]4CN(C(=O)c5cnccn5)C[C@H]3N4)cc2)cc1 (stereo partly drawn)	0.244
CO[C@@H]1CN(C)C(=O)c2cc(NC(=O)c3cnccn3)ccc2OC[C@H](C)NC[C@@H]1C	-0.389
N#C[C@@H]1[C@@H](c2ccc(-c3ccncc3)cc2)[C@@H](CO)N1C(=O)C1CCC1	1.6
O=C(C1CC1)N1CC(=O)N2[C@H](CO)[C@@H](c3ccc(C#Cc4cccc(F)c4)cc3)[C@H]2C1	-3.06*
SMILES	IDE exosite inh
C/C=C/c1ccc([C@@H]2[C@H](CO)N3C(=O)CN(C(=O)c4ccncc4)C[C@@H]23)cc1	0.705
COCC#Cc1ccc([C@H]2[C@@H](CO)N3CCCCN(Cc4cccnc4)C[C@@H]23)cc1	-0.344
COCC(=O)N1CC(=O)N2[C@@H](CO)[C@H](c3ccc(-c4ccncc4)cc3)[C@@H]2C1	-0.939
Cc1cccc(-c2ccc([C@@H]3[C@H]4CN(C(=O)c5cccnc5)CCCCN4[C@H]3CO)cc2)c1	-15.2*
CCCC(=O)N1CCC2(CC1)CN(Cc1ccc(Cl)cc1)[C@H](CO)c1[nH]c3cc(OC)ccc3c12	-3.62*
CO[C@@H]1CN(C)C(=O)c2cc(NC(=O)c3cccc(F)c3)ccc2OC[C@H](C)N(C)C[C@H]1C	0.585
CCCNC(=O)N1C[C@H](O)COC[C@H]2O[C@@H](CC(=O)OC)CC[C@@H]21	0.926
N#C[C@H]1[C@H](c2ccc(-c3ccccc3F)cc2)[C@@H](CO)N1C(=O)C1CCC1	2.18
O=C(Cc1ccncc1)N1CC(=O)N2[C@H](CO)[C@H](c3ccc(-c4cccc(F)c4)cc3)[C@@H]2C1	-1.5
COc1ccccc1NC(=O)N1CCCCN2[C@H](CO)[C@@H](c3ccc(C#Cc4ccccc4)cc3)[C@@H]2C1	3.84
Cn1cnc(S(=O)(=O)N2CCCCN3[C@H](C2)[C@@H](c2ccc(C#CC4CCCC4)cc2)[C@@H]3CO)c1	1.21
CC(=O)N1[C@H](CO)[C@H](c2ccc(C#CC3CCCCC3)cc2)[C@H]1CNCC(C)C	2.94
COc1ccc2c3c([nH]c2c1)[C@H](CO)N(Cc1ccc(Cl)cc1)CC31CN(S(C)(=O)=O)C1	-0.769
O=C1CN(Cc2ccccc2)C[C@@H]2[C@H](c3ccc(-c4ccccc4F)cc3)[C@H](CO)N12	0.254
